For part of these data: Entries with a potency or affinity are not part of this list.
Key:
Staphylococcus aureus = assay: Antibacterial activity against Staphylococcus aureus MRSA ATCC 43300 (CO-ADD:GP_020); MIC in CAMBH media using NBS plates, by Resazurin F(560/590); type: functional; settings: Concentration 20 uM, ASSAY_TEST Inhibition of Bacterial Growth, detection method Resazurin, Fluorescence (ex560/em590), MEDIA CAMHB, plate type 384well, CORNING #3640, time 18 hr
Acinetobacter baumannii = assay: Antibacterial activity against Acinetobacter baumannii ATCC 19606 (CO-ADD:GN_034); MIC in CAMBH media using NBS plates, by Resazurin F(560/590); type: functional; settings: Concentration 20 uM, ASSAY_TEST Inhibition of Bacterial Growth, detection method Resazurin, Fluorescence (ex560/em590), MEDIA CAMHB, plate type 384well, CORNING #3640, time 18 hr
Escherichia coli = assay: Antibacterial activity against Escherichia coli ATCC 25922 (CO-ADD:GN_001); MIC in CAMBH media using NBS plates, by Resazurin F(560/590); type: functional; settings: Concentration 20 uM, ASSAY_TEST Inhibition of Bacterial Growth, detection method Resazurin, Fluorescence (ex560/em590), MEDIA CAMHB, plate type 384well, CORNING #3640, time 18 hr
Klebsiella pneumoniae = settings: Concentration 20 uM; ASSAY_TEST Inhibition of Bacterial Growth; detection method Absorption (OD600); MEDIA CAMHB; plate type 384well; NBS; CORNING #3640; time 18 hr
Candida albicans = settings: 20 µM
Cryptococcus neoformans = settings: Concentration 20 uM; ASSAY_TEST Inhibition of Fungal Growth; detection method Resazurin; Absorption (OD600-OD570); plate type 384well; NBS; CORNING #3640

Row | SMILES | Inhibition (Staphylococcus aureus) | Inhibition (Acinetobacter baumannii) | Inhibition (Escherichia coli) | Inhibition (Klebsiella pneumoniae) | Inhibition (Candida albicans) | Inhibition (Cryptococcus neoformans)
1 | CC1CCC2C(C)C3C(CC4C5CC=C6CC(OC7OC(CO)C(O)C(OC8OC(CO)C(O)C(O)C8O)C7OC7OC(C)C(O)C(O)C7O)CCC6(C)C5CCC43C)N2C1.Cl (stereo not given) | -4.66% | -5.32% | -0.39% | 4.14% | -2.24% | -10.4%
2 | CC1CCC2C(C)C(=O)OC3OC4(C)CCC1C32OO4 (stereo not given) | 7.59% | -3.18% | 7.05% | 14.85% | 23.7% | -16.17%
3 | COc1cccc2c1cc([N+](=O)[O-])c1c(C(=O)O)cc3c(c12)OCO3 [ARISTOLOCHIC ACID] | -13.97% | -2.12% | 5.35% | -1.07% | 8.48% | -6.51%
4 | C1CCC(NC2CCCCC2)CC1.COC1C(OC(=O)/C=C/C=C/C=C/C=C/C(=O)O)CCC2(CO2)C1C1(C)OC1CC=C(C)C (stereo not given) | 16.49% | -13.86% | 8.82% | -0.23% | 9.6% | -7.96%
5 | CN1CCc2cc3c(cc2[C@H]1[C@@H]1OC(=O)c2c1ccc1c2OCO1)OCO3 [BICUCULLINE] | 11.14% | -4.97% | 3.43% | 11.38% | -1.4% | -11.52%
6 | CC(=O)O[C@@H]1[C@@H](O)C2=C3[C@]4(C)[C@@H]1C(C)(C)C(=O)C[C@@H]4[C@]3(O)[C@H](OC(C)=O)[C@@]1(C[C@@H]1C)C2=O | 17.09% | -6.85% | 0.22% | 10.98% | -0.55% | -8.42%
7 | COc1ccc2c3c([nH]c2c1)[C@H](C=C(C)C)N1C(=O)[C@@H]2CCCN2C(=O)[C@@H]1C3 [FUMITREMORGIN] | -0.07% | 0.14% | 5.9% | -0.45% | 1.52% | -5.88%
8 | C=C1C(=O)O[C@@H]2C[C@@H](C)[C@@H]3C=CC(=O)[C@@]3(C)[C@@H](O)[C@H]12 [HELENALIN] | 9.39% | -4.22% | 4.79% | 9.92% | 2.42% | -2.82%
9 | CCN1C[C@]2(COC)[C@H](O)C[C@H](OC)[C@]34C1[C@H]([C@H](OC)[C@H]23)[C@]1(OC(C)=O)[C@H]2[C@@H](OC(=O)c3ccccc3)[C@](O)(C[C@H]24)[C@@H](OC)[C@@H]1O | 12.16% | -8.01% | 7.77% | 3.92% | -0.67% | -9.39%
10 | CO[C@@H]1[C@H](O)CC[C@]2(CO2)[C@H]1[C@@]1(C)O[C@@H]1CC=C(C)C | 4.97% | 1.38% | 4.31% | 14.33% | 4.27% | -4.91%
11 | CCC/C=C/C=C/C(=O)OC1/C(=C/C(=O)OC)CC2CC(C(C)O)OC(=O)CC(O)CC3CC(OC(C)=O)C(C)(C)C(O)(CC4C/C(=C/C(=O)OC)CC(/C=C/C(C)(C)C1(O)O2)O4)O3 (stereo not given) | 15.23% | -8.5% | 2.2% | 8.82% | -7.78% | -7.31%
12 | COc1c2c(c(CC=C(C)C)c3oc(=O)c(-c4ccc(O)cc4)c(O)c13)OC(C)(C)C=C2 [LONCHOCARPIC ACID] | 25.18% | -13.6% | 7.94% | -4.69% | -1.79% | -11.25%
13 | CC(C)(O)C1C2OC(=O)C1C1(O)CC3OC34C(=O)OC2C14C (stereo not given) | -15.24% | -3.06% | 2.11% | 1.65% | 3.44% | -6.7%
14 | CC12C(=O)C=CCC1=CCC1C2CCC2(O)C(=O)OC3(C)C4CC5(C)C(COC16OC23C5C6=O)C(=O)O4 (stereo not given) | 21.05% | -16.5% | 8.61% | -1.2% | -2.84% | -7.36%
15 | C=C1C(C)C2C(Cc3ccccc3)NC(=O)C23C(OC(C)=O)/C=C/C(C)(O)CC(C)C/C=C/C3C1O (stereo not given) | -5.72% | -9.16% | -0.68% | -1.52% | 1.45% | -3.95%
16 | C=C1C(=O)OC2C1CCC(C)C1(O)C=CC(=O)C21C (stereo not given) | -5.72% | -10.47% | 2.36% | 3.79% | -0.93% | -3.28%
17 | COc1ccc(C(=O)O[C@H]2CC[C@@]3(C)[C@@H]4CC[C@H]5[C@]6(O)C[C@H](O)[C@@]7(O)[C@@H](CN8C[C@@H](C)CC[C@H]8[C@@]7(C)O)[C@]6(O)C[C@@]53OC24O)cc1OC | 16.97% | -4.41% | 7.62% | 3.66% | -1.53% | -9.31%
18 | OC1CN2CC[C@H](O)[C@@H]2C(O)[C@@H]1O (stereo not given in full) | -15.58% | -6.5% | 3.63% | -1.47% | 2.3% | -9.42%
19 | CC(O)CCC(=O)c1ccoc1 (stereo not given) | -1.39% | -6.14% | 1.51% | -0.54% | -0.15% | -5.46%
20 | COc1ccc2c(c1OC)CN1CCc3cc4c(cc3C1C2)OCO4 (stereo not given) [TETRAHYDROBERBERINE] | 10.57% | -8.62% | 7.87% | -2.26% | -1.05% | -13.18%
21 | CC[C@H]1CN2CCc3cc(OC)c(OC)cc3[C@@H]2C[C@@H]1C[C@H]1NCCc2c1[nH]c1ccc(O)cc21 [TUBULOSINE] | 2.68% | -12.49% | 3.63% | -0.53% | 2.67% | -8.19%
22 | CC1OC(=O)C2CC3CCCCC3C(/C=C/C3CCCC(C)N3C)C12 (stereo not given) | 14.11% | -6.83% | 5.85% | 4.75% | 0.31% | -10.1%
23 | O=P1(N(CCCl)CCCl)NCCCO1 (stereo not given) [CYCLOPHOSPHAMIDE ANHYDROUS] | 22.17% | -9.14% | 1.21% | 1.43% | -2.64% | -8.46%
24 | CC(=O)OC(C)(C)/C=C/C(=O)[C@](C)(O)[C@H]1[C@H](O)C[C@@]2(C)[C@@H]3CC=C4[C@@H](C=C(O)C(=O)C4(C)C)[C@]3(C)C(=O)C[C@]12C [CUCURBITACIN E] | -16.96% | -9.18% | 4.67% | -1.27% | -1.39% | -7.52%
25 | C[C@H]1CCC/C=C/[C@@H]2C[C@H](O)C[C@H]2[C@H](O)/C=C/C(=O)O1 [BREFELDIN A] | 11.17% | -7.42% | 11.85% | -5.16% | 51.3% | -9.22%
26 | CC[C@](C)(O)C(=O)O[C@H]1C(=O)O[C@@H]2C[C@H]3C(C)=C[C@H](O)[C@@H](O)[C@]3(C)[C@H]3[C@@]4(O)OC[C@]32[C@@H]1[C@@H](C)[C@H]4O | 12.34% | -9.38% | 1.71% | 10.36% | 4.77% | -4.27%
27 | CCCCCC(O)C1C(=O)OC(C)C(O)/C=C/C=C/C=C/C=C/C=C(\C)C(O)C(O)C(O)CC(O)CC(O)CC(O)CC(O)CC1O (stereo not given) | -5.29% | 1.14% | 2.6% | 3.06% | -5.54% | -5.55%
28 | COC1C(O)C(C)OC(OC2C(Oc3cccc4c(O)c5c(=O)oc6ccc(C)c7c(=O)oc(c34)c5c67)OC(C)C(O)C2O)C1O (stereo not given) | -17.7% | -6.91% | -0.53% | 2.04% | -2.79% | -9.89%
29 | CC[C@@]1(O)C(=O)OCc2c1cc1n(c2=O)Cc2cc3ccccc3nc2-1 [CAMPTOTHECIN] | 9.46% | -0.94% | 5.98% | 5.61% | 4.14% | -6.71%
30 | COc1ccc2c(c1O)-c1c(OC)c(OC)cc3c1C(C2)N(C)CC3 (stereo not given) | 23.71% | 2.34% | 4.51% | 6.13% | -0.15% | -10.21%

From ChEMBL document CHEMBL4296183, “CO-ADD screening of NIH NCI Natural Product Set III” (2020)
